The values below come from the supplement of paper PMC10849652.

About 7,900 targets were measured; listed, in parts, are those with a hit and a random draw of the rest. About 0.6% of all pairs of compound and target were hits.

Sequence of UniProt Q9P016 (Q9P016 whole entry, looked up): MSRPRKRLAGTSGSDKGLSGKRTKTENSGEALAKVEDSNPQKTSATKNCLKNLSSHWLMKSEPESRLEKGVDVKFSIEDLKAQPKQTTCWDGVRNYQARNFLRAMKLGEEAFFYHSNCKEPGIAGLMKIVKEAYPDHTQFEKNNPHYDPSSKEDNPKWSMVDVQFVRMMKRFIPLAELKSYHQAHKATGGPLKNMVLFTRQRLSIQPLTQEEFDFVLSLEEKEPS
Sequence of UniProt Q9Y5W9 (Q9Y5W9 whole entry, looked up): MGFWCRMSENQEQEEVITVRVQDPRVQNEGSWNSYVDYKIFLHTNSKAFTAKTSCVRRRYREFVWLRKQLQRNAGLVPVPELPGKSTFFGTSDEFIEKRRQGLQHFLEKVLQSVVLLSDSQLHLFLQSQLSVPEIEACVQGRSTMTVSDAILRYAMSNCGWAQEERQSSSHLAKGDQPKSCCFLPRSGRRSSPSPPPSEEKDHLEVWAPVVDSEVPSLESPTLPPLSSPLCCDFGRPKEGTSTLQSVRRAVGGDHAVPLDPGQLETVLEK
Sequence of UniProt Q969X1 (Q969X1 whole entry, looked up): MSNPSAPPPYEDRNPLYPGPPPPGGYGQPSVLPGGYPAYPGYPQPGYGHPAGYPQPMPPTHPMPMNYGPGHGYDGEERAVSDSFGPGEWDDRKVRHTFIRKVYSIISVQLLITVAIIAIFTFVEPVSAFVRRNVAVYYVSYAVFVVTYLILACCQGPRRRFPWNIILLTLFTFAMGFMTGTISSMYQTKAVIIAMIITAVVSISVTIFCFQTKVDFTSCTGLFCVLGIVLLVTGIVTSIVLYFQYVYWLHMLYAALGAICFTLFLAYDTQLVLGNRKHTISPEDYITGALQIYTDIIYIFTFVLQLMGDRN
Sequence of UniProt O95772 (O95772 whole entry, looked up): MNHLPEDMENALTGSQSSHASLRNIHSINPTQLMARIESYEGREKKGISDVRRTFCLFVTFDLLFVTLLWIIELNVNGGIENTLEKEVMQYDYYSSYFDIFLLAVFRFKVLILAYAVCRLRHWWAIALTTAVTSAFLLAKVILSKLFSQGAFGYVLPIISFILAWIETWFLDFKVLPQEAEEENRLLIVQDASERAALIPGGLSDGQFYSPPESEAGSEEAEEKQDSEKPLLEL
Sequence of UniProt P62318 (P62318 whole entry, looked up): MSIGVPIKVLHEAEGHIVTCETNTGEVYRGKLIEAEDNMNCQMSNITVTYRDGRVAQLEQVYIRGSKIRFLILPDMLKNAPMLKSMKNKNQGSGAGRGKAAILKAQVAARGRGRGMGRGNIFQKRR
Sequence of UniProt Q9NQZ5 (Q9NQZ5 whole entry, looked up): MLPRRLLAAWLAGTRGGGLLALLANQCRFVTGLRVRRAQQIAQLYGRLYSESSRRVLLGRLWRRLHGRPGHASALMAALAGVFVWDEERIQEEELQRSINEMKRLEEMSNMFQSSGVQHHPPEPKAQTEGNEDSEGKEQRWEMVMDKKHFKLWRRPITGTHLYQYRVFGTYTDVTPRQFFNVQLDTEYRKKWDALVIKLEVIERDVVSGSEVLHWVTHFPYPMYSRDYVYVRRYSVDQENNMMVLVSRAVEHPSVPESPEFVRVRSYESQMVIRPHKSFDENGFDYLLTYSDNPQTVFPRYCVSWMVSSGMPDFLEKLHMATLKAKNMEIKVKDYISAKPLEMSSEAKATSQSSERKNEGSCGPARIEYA
Sequence of UniProt P51571 (P51571 whole entry, looked up): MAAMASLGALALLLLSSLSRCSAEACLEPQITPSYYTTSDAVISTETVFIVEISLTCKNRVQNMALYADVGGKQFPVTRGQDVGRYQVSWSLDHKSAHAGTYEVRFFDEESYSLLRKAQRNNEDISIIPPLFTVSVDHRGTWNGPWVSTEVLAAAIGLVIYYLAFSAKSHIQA
Sequence of UniProt Q15796 (Q15796 whole entry, looked up): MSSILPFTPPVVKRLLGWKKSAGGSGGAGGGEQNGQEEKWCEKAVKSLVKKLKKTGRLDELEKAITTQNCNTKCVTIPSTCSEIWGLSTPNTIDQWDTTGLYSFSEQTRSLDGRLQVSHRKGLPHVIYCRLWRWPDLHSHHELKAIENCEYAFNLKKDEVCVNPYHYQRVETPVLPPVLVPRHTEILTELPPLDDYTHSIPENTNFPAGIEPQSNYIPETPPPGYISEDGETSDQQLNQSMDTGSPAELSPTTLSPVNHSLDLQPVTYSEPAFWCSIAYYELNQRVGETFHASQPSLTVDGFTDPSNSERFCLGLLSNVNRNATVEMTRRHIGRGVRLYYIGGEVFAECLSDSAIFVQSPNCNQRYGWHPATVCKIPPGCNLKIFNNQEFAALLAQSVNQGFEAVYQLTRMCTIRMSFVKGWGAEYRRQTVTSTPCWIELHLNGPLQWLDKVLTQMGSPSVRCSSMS
Sequence of UniProt Q9BZD2 (Q9BZD2 whole entry, looked up): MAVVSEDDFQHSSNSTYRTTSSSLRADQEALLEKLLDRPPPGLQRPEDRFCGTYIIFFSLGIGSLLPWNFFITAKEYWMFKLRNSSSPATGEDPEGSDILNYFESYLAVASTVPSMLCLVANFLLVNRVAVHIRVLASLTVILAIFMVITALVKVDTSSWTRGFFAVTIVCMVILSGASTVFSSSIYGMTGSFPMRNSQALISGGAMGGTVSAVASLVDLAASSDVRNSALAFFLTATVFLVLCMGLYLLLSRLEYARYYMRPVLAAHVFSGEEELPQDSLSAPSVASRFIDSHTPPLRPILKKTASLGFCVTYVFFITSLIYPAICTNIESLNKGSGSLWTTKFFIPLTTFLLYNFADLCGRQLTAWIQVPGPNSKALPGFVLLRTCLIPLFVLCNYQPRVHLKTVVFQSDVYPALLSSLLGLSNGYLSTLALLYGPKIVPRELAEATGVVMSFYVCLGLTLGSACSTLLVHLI
Sequence of UniProt Q8NEW0 (Q8NEW0 whole entry, looked up): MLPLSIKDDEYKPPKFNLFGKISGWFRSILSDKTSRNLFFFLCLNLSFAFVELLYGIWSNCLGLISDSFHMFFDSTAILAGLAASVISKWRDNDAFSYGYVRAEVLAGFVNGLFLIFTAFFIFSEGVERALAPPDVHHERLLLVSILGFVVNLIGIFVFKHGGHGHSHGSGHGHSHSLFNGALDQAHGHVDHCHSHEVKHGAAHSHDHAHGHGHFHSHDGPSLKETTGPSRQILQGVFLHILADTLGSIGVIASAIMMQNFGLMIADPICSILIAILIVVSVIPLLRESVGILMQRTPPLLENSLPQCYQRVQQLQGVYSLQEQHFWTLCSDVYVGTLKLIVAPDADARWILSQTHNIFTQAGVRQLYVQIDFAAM
Sequence of UniProt Q9UDY2 (Q9UDY2 whole entry, looked up): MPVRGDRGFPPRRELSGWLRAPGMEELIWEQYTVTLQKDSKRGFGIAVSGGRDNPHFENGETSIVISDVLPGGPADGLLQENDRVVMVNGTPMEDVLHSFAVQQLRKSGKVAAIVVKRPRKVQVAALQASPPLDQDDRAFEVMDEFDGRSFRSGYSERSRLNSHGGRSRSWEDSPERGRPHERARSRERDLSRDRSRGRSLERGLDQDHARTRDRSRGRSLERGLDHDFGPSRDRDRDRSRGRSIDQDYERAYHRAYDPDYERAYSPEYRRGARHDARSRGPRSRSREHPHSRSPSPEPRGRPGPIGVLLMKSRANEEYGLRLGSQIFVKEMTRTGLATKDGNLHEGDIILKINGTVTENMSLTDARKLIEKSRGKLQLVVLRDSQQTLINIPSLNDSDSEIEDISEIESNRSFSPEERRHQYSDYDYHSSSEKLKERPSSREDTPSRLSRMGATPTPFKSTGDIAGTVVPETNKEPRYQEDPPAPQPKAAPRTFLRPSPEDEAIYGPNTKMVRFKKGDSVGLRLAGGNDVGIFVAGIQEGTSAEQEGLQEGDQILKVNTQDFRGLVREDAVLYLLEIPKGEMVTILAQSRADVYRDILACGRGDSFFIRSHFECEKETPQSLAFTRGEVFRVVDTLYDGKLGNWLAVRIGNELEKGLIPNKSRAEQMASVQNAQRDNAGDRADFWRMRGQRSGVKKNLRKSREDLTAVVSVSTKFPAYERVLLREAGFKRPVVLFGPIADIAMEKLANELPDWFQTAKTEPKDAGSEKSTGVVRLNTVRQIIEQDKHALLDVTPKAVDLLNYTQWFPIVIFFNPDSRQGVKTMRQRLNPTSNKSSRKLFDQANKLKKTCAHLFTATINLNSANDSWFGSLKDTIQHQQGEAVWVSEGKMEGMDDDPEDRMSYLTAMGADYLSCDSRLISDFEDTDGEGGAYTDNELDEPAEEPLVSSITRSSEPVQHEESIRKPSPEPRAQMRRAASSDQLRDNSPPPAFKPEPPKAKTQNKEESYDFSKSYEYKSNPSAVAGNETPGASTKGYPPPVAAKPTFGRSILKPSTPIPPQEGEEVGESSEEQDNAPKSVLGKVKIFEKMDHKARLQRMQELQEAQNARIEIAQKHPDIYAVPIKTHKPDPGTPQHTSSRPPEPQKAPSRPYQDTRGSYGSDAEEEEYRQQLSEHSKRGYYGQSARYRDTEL
Sequence of UniProt Q8IWA5 (Q8IWA5 whole entry, looked up): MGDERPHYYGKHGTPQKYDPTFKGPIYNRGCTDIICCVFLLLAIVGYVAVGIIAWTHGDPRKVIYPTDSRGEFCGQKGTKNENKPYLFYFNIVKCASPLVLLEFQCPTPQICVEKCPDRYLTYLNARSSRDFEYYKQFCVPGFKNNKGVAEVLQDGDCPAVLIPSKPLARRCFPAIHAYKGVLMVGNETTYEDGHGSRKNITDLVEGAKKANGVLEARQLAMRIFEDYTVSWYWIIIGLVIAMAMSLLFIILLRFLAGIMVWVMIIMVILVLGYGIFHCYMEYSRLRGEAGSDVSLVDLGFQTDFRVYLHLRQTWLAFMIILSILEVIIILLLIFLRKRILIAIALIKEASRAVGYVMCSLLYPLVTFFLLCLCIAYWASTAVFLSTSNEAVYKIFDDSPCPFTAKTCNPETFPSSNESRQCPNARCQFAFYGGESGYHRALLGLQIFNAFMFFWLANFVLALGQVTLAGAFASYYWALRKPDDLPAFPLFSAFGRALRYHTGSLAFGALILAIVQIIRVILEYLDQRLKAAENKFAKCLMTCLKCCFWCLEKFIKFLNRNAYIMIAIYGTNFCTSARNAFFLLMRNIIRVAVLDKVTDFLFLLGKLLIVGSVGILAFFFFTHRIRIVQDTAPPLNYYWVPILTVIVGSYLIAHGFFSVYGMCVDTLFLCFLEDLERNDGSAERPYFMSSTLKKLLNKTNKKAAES

Compound in one assay: C1=CC(=C(C=C1Cl)C2=NC3=NC=CN=C3C(=N2)NC4=CC=NC=C4)F
Nature of the assay: log2 fold change, soluble protein after heating vs DMSO (PISA); higher = thermal stabilisation; K562 cells, 10 uM, 30 min; active = over 0.2 and 3.5 SD of the protein, either way, in both replicates (recomputed). The gist of the method:
(§1)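 K562 cells at 2×10^6 cells/mL were given 10 μM compound for 30 min. Aliquots then went through 3 min of heating across 48°C-58°C, were pooled, and were extracted in PBS with 0.5% NP-40 at 4°C, and the supernatant after 21,000xg for 90 min was quantified by TMTpro 16plex LC-MS/MS with channel sums equalised. Thermal stability relative to control samples, from duplicates, is given as log2 fold change.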
Regarding STAT3 (UniProt P40763), the log2 fold change was 0.026 (inactive).
Still for that read-out and setting: then SNX3 (UniProt O60493), with -0.056 (inactive); and SLC25A42 (UniProt Q86VD7), with 0.089 (inactive).
Take STRN (UniProt O43815): the log2 fold change was 0.033 (inactive).
On to SNX11 (UniProt Q9Y5W9), for which the log2 fold change is 0.035 (inactive).
On the same count and under the same terms, then STARD3NL (UniProt O95772), with -0.004 (inactive).
Same read-out and setting: under SNX12 isoform 1 (UniProt Q9UMY4) stands 0.052 (inactive).
Still for that read-out and setting: under SRC isoform 2 (UniProt P12931) stands -0.006 (inactive); under SLIRP (UniProt Q9GZT3), 0.27 (inactive).
Regarding SPG11 (UniProt Q96JI7), the log2 fold change is -0.089 (inactive).
Regarding TMBIM1 (UniProt Q969X1), the log2 fold change was 0.122 (inactive).
On to TJP2 isoform 7 (UniProt Q9UDY2), for which the log2 fold change was -0.042 (inactive).
In the case of SMAD2 (UniProt Q15796), the log2 fold change is -0.065 (inactive).
In the case of TERF2IP (UniProt Q9NYB0), the log2 fold change was -0.016 (inactive).
As to STK25 (UniProt O00506), the log2 fold change was 0.062 (inactive).
Turning to STARD7 (UniProt Q9NQZ5), the log2 fold change was 0.024 (inactive).
Same read-out and setting: then TCERG1 (UniProt O14776), with 0.152 (inactive); and SREK1 isoform 2 (UniProt Q8WXA9), with -0.019 (inactive).
TBC1D23 (UniProt Q9NUY8): the log2 fold change is 0.047 (inactive).
As for TGFBI (UniProt Q15582), the log2 fold change was 0.054 (inactive).
Still for that read-out and setting: under TFRC (UniProt P02786) stands 0.022 (inactive); under SSR4 (UniProt P51571), 0.041 (inactive).
For the target THYN1 (UniProt Q9P016), the log2 fold change was -0.041 (inactive).
On the same count and under the same terms, under SLC44A2 isoform 2 (UniProt Q8IWA5) stands -0.059 (inactive); under SLC25A36 (UniProt Q96CQ1), -0.083 (inactive); under TEX30 (UniProt Q5JUR7), -0.011 (inactive).
Same read-out and setting: under TLK1 (UniProt Q9UKI8) stands 0.041 (inactive); under SRI (UniProt P30626), 0.322 (inactive).
Same read-out and setting: then SLC35F6 (UniProt Q8N357), with -0.008 (inactive).
Take SPTBN4 (UniProt Q9H254): the log2 fold change is -0.045 (inactive).
Same read-out and setting: then SNRPD3 (UniProt P62318), with -0.04 (inactive); and SLC29A3 (UniProt Q9BZD2), with 0.028 (inactive).
On the same count and under the same terms, then SLC27A1 (UniProt Q6PCB7), with 0.055 (inactive); and SLC30A7 (UniProt Q8NEW0), with 0.062 (inactive); and SLC7A6OS (UniProt Q96CW6), with 0.035 (inactive).
Still for that read-out and setting: then STEAP3 isoform 2 (UniProt Q658P3), with 0.017 (inactive); and TAX1BP1 (UniProt Q86VP1), with 0.007 (inactive).

Compound in another assay: C1=CC(=CC=C1C2=NC3=C(N2)C=C(C=C3)C(=O)N)OC4=CC=C(C=C4)Cl
Described as above. The gist of the method: as §1
Regarding STAT3 (UniProt P40763), the log2 fold change was 0.007 (inactive).
Turning to SNX3 (UniProt O60493), the log2 fold change was -0.052 (inactive).
The same measure, in the same setting: under SLC25A42 (UniProt Q86VD7) stands 0.01 (inactive).
On the same count and under the same terms, under STRN (UniProt O43815) stands 0.013 (inactive).
The same measure, in the same setting: then SNX11 (UniProt Q9Y5W9), with 0.037 (inactive); and STARD3NL (UniProt O95772), with -0.003 (inactive); and SNX12 isoform 1 (UniProt Q9UMY4), with -0.019 (inactive).
Take SRC isoform 2 (UniProt P12931): the log2 fold change was 0.153 (inactive).
Take SLIRP (UniProt Q9GZT3): the log2 fold change is -0.014 (inactive).
On the same count and under the same terms, then SPG11 (UniProt Q96JI7), with -0.084 (inactive).
Still for that read-out and setting: under TMBIM1 (UniProt Q969X1) stands -0.017 (inactive).
Still for that read-out and setting: under TJP2 isoform 7 (UniProt Q9UDY2) stands 0.006 (inactive); under SMAD2 (UniProt Q15796), 0.04 (inactive); under TERF2IP (UniProt Q9NYB0), -0.003 (inactive).
As for STK25 (UniProt O00506), the log2 fold change was -0.009 (inactive).
With STARD7 (UniProt Q9NQZ5), the log2 fold change was 0.086 (inactive).
On the same count and under the same terms, under TCERG1 (UniProt O14776) stands -0.017 (inactive); under SREK1 isoform 2 (UniProt Q8WXA9), 0.12 (inactive).
The same measure, in the same setting: then TBC1D23 (UniProt Q9NUY8), with 0.067 (inactive).
With TGFBI (UniProt Q15582), the log2 fold change is 0.009 (inactive).
The same measure, in the same setting: then TFRC (UniProt P02786), with 0.006 (inactive); and SSR4 (UniProt P51571), with 0.051 (inactive); and THYN1 (UniProt Q9P016), with 0.125 (inactive).
On the same count and under the same terms, under SLC44A2 isoform 2 (UniProt Q8IWA5) stands -0.054 (inactive); under SLC25A36 (UniProt Q96CQ1), 0.003 (inactive); under TEX30 (UniProt Q5JUR7), -0.013 (inactive).
Same read-out and setting: under TLK1 (UniProt Q9UKI8) stands -0.012 (inactive).
Turning to SRI (UniProt P30626), the log2 fold change is 0.025 (inactive).
On the same count and under the same terms, under SLC35F6 (UniProt Q8N357) stands -0.067 (inactive); under SPTBN4 (UniProt Q9H254), 0.078 (inactive); under SNRPD3 (UniProt P62318), -0.038 (inactive).
With SLC29A3 (UniProt Q9BZD2), the log2 fold change is 0.043 (inactive).
Still for that read-out and setting: then SLC27A1 (UniProt Q6PCB7), with -0.008 (inactive); and SLC30A7 (UniProt Q8NEW0), with 0.006 (inactive).
Same read-out and setting: under SLC7A6OS (UniProt Q96CW6) stands -0.039 (inactive); under STEAP3 isoform 2 (UniProt Q658P3), -0.019 (inactive); under TAX1BP1 (UniProt Q86VP1), 0.044 (inactive).
